From PubChem BioAssay (NCATS)
Inconclusive results are not listed. Activity calls are given as the source filed them. Unless noted, calls come from the whole dose curve; as a rule, active = well fitted curve in the direction sought with a large enough effect; inconclusive = small, poorly fitted or top-dose-only effect, or another doubt; inactive = no such curve, though single readings can be large; an effect the other way counts as inactive or inconclusive.

Key:
[1] = biological target: Cytochrome P450 3A4 (Homo sapiens) (UniProt P08684); assay: qHTS Assay for Inhibitors and Substrates of Cytochrome P450 3A4 (AID 884); note: series mostly up to about 57 µM; % is set by controls: 0 for no effect and ±100 for the full control effect; nearly all actives have a fitted effect of over 50% in size
Procedure, shortened: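 20 nM human CYP3A4 with 25 uM Luciferin-PPXE (at KM) in 200 mM KPO4, preincubated 10 min with compound; NADPH regeneration started a 60 min RT reaction. Luciferin detected by luminescence, normalized to 57 uM ketoconazole as full inhibition.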

[2] = biological target: Cytochrome P450 2C19 (Homo sapiens) (UniProt P33261); assay: qHTS Assay for Inhibitors and Substrates of Cytochrome P450 2C19 (AID 899); note: nearly all actives have a fitted effect of over 60% in size; note: potency is the fitted concentration of half-maximal effect
Procedure, shortened: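 5nM enzyme + 10uM Luciferin-H EGE (=KM), 50mM KPO4; cpd pin-transferred, 10 min 37C; NADPH regen, 60 min 37C; stopped w/ luciferin detection reagent, 20 min; luminescence. Normalized to 57uM ketoconazole (AC100).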

[3] = Confirmation and Secondary Assay for Modulators of Hemoglobin Beta Chain Splicing at IVS2 654 locus (AID 910);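 note: HeLa cells stably carrying EGFP split by mutant beta-globin IVS2-654 intron; per-well total GFP intensity by laser scanning cytometry after 2-day treatment; % of control where 0% means no effect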
Procedure, shortened: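 Readout: per-well total peak green fluorescence (488 nm ex, 500–520 nm em) from objects 5–250 µm, reflecting correct splicing of an EGFP-654 reporter. Compounds were applied for 2 days at 37 °C to overnight-plated HeLa EGFP-654 cells; controls were DMSO and 500 nM IVS2-654 PNA.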

[4] = Cellular Toxicity (caspase-3) HepG2 (AID 654);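 note: cells exposed to compound for 16 hours before reading; 0% = DMSO alone and 100% = caspase signal from 100 µM tamoxifen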
Procedure, shortened: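 qHTS, HepG2, 1500 cells/well, complete medium; cpd 16 h 37 °C; Caspase-Glo 3/7, 20 min RT; lum. Norm: DMSO vs 100 uM tamoxifen; AC50 Hill fit.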

[5] = Cellular Toxicity (caspase-3) Jurkat (AID 655);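 note: cells exposed to compound for 16 h at 37 °C before reading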
Procedure, shortened: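 Jurkat cells (5000/well) in complete medium exposed 16 h at 37 C; caspase-3/7 activity read by Caspase-Glo luminescence after 20 min at room temperature. Normalized to DMSO and 100 uM tamoxifen; AC50 from Hill fits.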

[6] = Cellular Toxicity (caspase-3) HUV-EC-C (AID 656);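 note: 0% = DMSO basal and 100% = 100 µM tamoxifen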
Procedure, shortened: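 HUV-EC-C cells (1000/well) in complete medium, compound-treated 16 h at 37 °C; caspase-3/7 activity read by Caspase-Glo 3/7 luminescence. Normalized to DMSO (basal) and 100 uM tamoxifen (100%); AC50 from Hill-equation concentration-response fits.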

[7] = Cellular Toxicity (caspase-3) SHSY5Y (AID 657)
Procedure, shortened: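 SH-SY5Y human neuroblastoma cells, 1500/well, exposed to compound for 16 hours at 37 °C in complete medium. Caspase-3/7 activity read by Caspase-Glo luminescence after 1 hr at room temperature, normalized to DMSO and 10 uM staurosporine; AC50 from Hill fit.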

[8] = Cellular Toxicity (caspase-3) BJ (AID 658);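 note: 0% = DMSO basal and 100% = 10 µM staurosporine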
Procedure, shortened: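 Readout: Caspase-Glo 3/7 luminescence increase in BJ cells after 16 hr treatment at 37 °C. Staurosporine and tamoxifen served as positive controls; AC50 values came from Hill modelling of data normalized to DMSO and 10 uM staurosporine.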

[9] = Cellular Toxicity (caspase-3) MRC-5 (AID 659);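 note: 0% = DMSO basal and 100% = 10 µM staurosporine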
Procedure, shortened: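 Concentration-dependent caspase 3/7 activation is measured in human normal lung fibroblasts (MRC-5) following 16-hour treatment. AC50 values come from standard Hill-equation modeling of luminescence normalized to DMSO and 10 uM staurosporine.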

[10] = Cellular Toxicity (caspase-3) Mesangial (AID 660);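 note: cells exposed to compound for 16 h before the caspase read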
Procedure, shortened: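 Concentration-response qHTS: compound-induced rise in caspase 3/7 luminescence in human mesangial cells after 16 h, normalized to DMSO and 100 uM tamoxifen controls.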

[11] = Cellular Toxicity (caspase-3) SK-N-SH (AID 661);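 note: 0% = DMSO basal and 100% = 10 µM staurosporine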
Procedure, shortened: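 Caspase 3/7 activation is measured as a luminescence increase from aminoluciferin released by substrate cleavage in SK-N-SH cells after 16 hr compound treatment; values are AC50 from concentration-response curves.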

[12] = Cellular Toxicity (caspase-3) H-4-II-E (AID 663);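 note: cells exposed to compound for 16 hr before readout; 0% = DMSO basal and 100% = 100 µM tamoxifen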
Procedure, shortened: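 Apoptosis induction is scored as increased luminescence from caspase 3/7 substrate cleavage in rat hepatoma H-4-II-E cells exposed to compound for 16 hr. Activity is scaled between DMSO and 100 uM tamoxifen.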

[13] = Cellular Toxicity (caspase-3) Hek293 (AID 664);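 note: cells exposed to compound for 16 h at 37 °C before readout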
Procedure, shortened: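 Activation of caspase-3/7 is measured as increased luminescence from cleaved peptide-aminoluciferin substrate in HEK293 cells treated 16 hours at 37 °C. AC50 values come from Hill-equation fits of concentration-response data.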

[14] = Cellular Toxicity (caspase-3) NIH 3T3 (AID 666);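 note: caspase signal read after 16 h compound exposure; 0% = DMSO basal and 100% = 100 µM tamoxifen stimulation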
Procedure, shortened: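 Concentration-response qHTS in NIH 3T3 mouse fibroblasts scores caspase-3/7 activation as rising luminescence after 16 hr compound exposure. Signals are scaled between DMSO-only and 100 uM tamoxifen.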

[15] = Cellular Toxicity (caspase-3) Renal Proximal Tubule (AID 667);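 note: cells exposed to compound for 16 hours at 37 °C before detection; 0% = DMSO basal and 100% = 10 µM staurosporine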
Procedure, shortened: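 Freshly isolated primary rat kidney proximal tubule cells, 1000/well, treated 16 hr at 37 °C, then Caspase-Glo 3/7 luminescence after 1 hr. Normalized to DMSO and 10 uM staurosporine; AC50 from Hill fit.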

[16] = biological target: Cytochrome P450 2C9 (Homo sapiens) (UniProt P11712); assay: qHTS Assay for Inhibitors and Substrates of Cytochrome P450 2C9 (AID 883); note: % is set by controls: 0 for no effect and ±100 for the full control effect; nearly all actives have a fitted effect of over 60% in size
Procedure, shortened: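 Inhibition of CYP2C9 is scored as loss of luminescence, with 57uM sulphaphenazole defining 100% inhibition. Substrate Luciferin-H is used at 100uM, equal to its KM; enzyme at 10nM in 25mM KPO4, 60 min at 37C with NADPH regeneration.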

[17] = biological target: Cytochrome P450 2D6 (Homo sapiens) (UniProt P10635); assay: qHTS Assay for Inhibitors and Substrates of Cytochrome P450 2D6 (AID 891); note: nearly all actives have a fitted effect of over 60% in size; note: potency is the fitted concentration of half-maximal effect;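 for activity change, negative = inhibition: luciferin methyl ether substrate demethylated by CYP2D6 with NADPH regeneration; % is set by controls: 0 for no effect and ±100 for the full control effect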
Procedure, shortened: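 Human CYP2D6 (5 nM) with 30 uM Luciferin-ME EGE (at Km) in 100 mM KPO4, compound preincubated 10 min, then NADPH regeneration system for 60 min at room temperature. Luciferin read by luminescence; normalized to 1.43 uM quinidine.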

[18] = biological target: Cytochrome P450 3A4 (Homo sapiens) (UniProt P08684); assay: qHTS Assay for Activators of Cytochrome P450 3A4 (AID 885); note: nearly all actives have a fitted effect of over 65% in size
Procedure, shortened: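 Human CYP3A4 (20 nM) with Luciferin-PPXE at 25 uM (its KM) in 200 mM KPO4; 10 min compound preincubation, then NADPH regeneration and 60 min reaction at RT. Luciferin read by luminescence; normalized to 57 uM ketoconazole full inhibition.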

[19] = qHTS Assay for Identification of Small Molecule Agonists for Hypoxia Response Element Signaling Pathway (AID 914; active = well fitted activation curve with a large enough effect in the signal ratio, with a control signal flat, not every such curve was filed as active; the % refers to the signal ratio; note: % of control where 0% means no effect); details: ME-180 (cervical carcinoma) HRE-bla reporter, beta-lactamase ratio, CoCl2, 17 h; hits give high values
Procedure, shortened: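 AC50 values come from titration-series %Activity, taken as the 460/530nm ratio of CCF4 fluorescence (excitation 405nm). CellSensor HRE-bla ME-180 cells were treated 17 hours at 37 C with compound plus an EC50 level of CoCl2.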

Chain of Cytochrome P450 2C19 (Homo sapiens) (P33261 whole entry, looked up): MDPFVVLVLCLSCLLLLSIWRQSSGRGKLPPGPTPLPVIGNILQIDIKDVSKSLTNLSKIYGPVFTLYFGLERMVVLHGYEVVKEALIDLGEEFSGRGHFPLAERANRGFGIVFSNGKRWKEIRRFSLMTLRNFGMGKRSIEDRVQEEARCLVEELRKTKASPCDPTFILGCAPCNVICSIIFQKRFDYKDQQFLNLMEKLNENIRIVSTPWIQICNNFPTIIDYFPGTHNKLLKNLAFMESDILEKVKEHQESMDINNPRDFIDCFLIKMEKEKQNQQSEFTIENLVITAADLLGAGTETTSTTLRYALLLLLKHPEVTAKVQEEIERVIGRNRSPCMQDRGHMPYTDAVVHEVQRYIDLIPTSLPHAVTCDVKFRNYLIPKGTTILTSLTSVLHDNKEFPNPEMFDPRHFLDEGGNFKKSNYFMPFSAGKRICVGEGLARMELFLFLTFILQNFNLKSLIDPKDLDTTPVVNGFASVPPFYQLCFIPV
Chain of Cytochrome P450 3A4 (Homo sapiens) (P08684 whole entry, looked up): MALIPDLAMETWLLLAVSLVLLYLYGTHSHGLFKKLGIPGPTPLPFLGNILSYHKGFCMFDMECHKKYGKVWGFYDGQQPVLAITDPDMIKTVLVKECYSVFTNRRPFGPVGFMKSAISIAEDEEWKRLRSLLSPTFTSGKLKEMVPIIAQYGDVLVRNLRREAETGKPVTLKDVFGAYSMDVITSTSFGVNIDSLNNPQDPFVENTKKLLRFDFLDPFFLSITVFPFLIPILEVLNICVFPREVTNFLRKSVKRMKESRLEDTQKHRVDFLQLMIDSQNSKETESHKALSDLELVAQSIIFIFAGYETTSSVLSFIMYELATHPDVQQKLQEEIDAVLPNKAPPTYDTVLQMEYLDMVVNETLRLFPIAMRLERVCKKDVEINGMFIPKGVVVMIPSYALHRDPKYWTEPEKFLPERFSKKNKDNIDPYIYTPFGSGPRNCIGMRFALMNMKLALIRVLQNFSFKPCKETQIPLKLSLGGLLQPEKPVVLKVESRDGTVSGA
Chain of Cytochrome P450 2D6 (Homo sapiens) (P10635 whole entry, looked up): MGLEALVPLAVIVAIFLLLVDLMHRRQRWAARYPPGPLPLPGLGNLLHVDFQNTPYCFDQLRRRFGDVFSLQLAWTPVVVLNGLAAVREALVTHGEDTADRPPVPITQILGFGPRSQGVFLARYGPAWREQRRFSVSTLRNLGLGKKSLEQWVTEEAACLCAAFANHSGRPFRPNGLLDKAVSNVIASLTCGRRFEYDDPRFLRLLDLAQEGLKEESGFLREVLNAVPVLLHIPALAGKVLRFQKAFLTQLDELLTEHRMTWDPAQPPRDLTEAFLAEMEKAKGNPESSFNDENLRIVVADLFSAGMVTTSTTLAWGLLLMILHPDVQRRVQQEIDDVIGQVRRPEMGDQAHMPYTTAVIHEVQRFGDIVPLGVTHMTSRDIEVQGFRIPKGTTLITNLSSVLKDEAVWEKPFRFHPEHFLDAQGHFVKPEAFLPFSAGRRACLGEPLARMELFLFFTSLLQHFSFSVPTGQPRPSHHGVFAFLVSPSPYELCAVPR
Chain of Cytochrome P450 2C9 (Homo sapiens) (P11712 whole entry, looked up): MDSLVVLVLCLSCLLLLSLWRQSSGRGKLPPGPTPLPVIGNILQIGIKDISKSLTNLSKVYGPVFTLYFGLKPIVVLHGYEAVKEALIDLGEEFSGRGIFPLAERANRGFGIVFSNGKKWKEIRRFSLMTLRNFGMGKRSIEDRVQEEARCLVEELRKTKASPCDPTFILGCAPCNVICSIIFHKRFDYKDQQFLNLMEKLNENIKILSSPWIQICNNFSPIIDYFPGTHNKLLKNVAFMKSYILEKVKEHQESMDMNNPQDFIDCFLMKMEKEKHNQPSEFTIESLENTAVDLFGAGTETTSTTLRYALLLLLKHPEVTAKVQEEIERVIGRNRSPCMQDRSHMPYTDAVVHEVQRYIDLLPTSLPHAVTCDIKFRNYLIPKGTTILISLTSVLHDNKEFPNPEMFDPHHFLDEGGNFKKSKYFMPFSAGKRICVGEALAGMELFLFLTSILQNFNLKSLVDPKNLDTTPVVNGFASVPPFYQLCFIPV

O=C(Cn1ccnc1[N+](=O)[O-])NCCO
inactive: outcome [1] | Potency [2] | outcome [3]

NS(=O)(=O)c1cc(C2(O)NC(=O)c3ccccc32)ccc1Cl (stereo not drawn)
inactive: outcome [1] | outcome [3]

CCOC(N)=O
inactive: outcome [1] | outcome [3]

CCN(CC)C(=O)c1cccc(C)c1
inactive: outcome [4] | outcome [5] | outcome [6] | outcome [7] | outcome [8] | outcome [9] | outcome [10] | outcome [11] | outcome [12] | outcome [13] | outcome [14] | outcome [15] | outcome [3]

Cc1cccc(C(=O)O)c1O
inactive: outcome [1] | outcome [3]

Cc1[nH]c(C)c(Cl)c(=O)c1Cl
inactive: outcome [1] | outcome [3]

C[C@@H]1CCC[C@H](C)N1
inactive: Potency [16] | Potency [2]

COc1ccc(O)cc1
inactive: outcome [4] | outcome [5] | outcome [6] | outcome [7] | outcome [8] | outcome [9] | outcome [10] | outcome [11] | outcome [12] | outcome [13] | outcome [14] | outcome [15] | outcome [1]

CC(=O)Nc1cccc(O)c1
inactive: outcome [4] | outcome [5] | outcome [6] | outcome [7] | outcome [8] | outcome [9] | outcome [10] | outcome [11] | outcome [12] | outcome [13] | outcome [14] | outcome [15] | outcome [1] | outcome [3]

CCCC(O)C(CC)CO (stereo not drawn)
inactive: outcome [4] | outcome [5] | outcome [6] | outcome [7] | outcome [8] | outcome [9] | outcome [10] | outcome [11] | outcome [12] | outcome [13] | outcome [14] | outcome [15] | outcome [1]

Nc1ccc(S(=O)(=O)c2ccc(N)cc2)cc1
inactive: outcome [4] | outcome [5] | outcome [6] | outcome [7] | outcome [8] | outcome [9] | outcome [10] | outcome [11] | outcome [12] | outcome [13] | outcome [14] | outcome [15] | outcome [3]

CC(=O)OCC(COC(C)=O)OC(C)=O
inactive: outcome [4] | outcome [5] | outcome [6] | outcome [7] | outcome [8] | outcome [9] | outcome [10] | outcome [11] | outcome [12] | outcome [13] | outcome [14] | outcome [15] | outcome [1] | outcome [3]

Cc1c(N(C)C)c(=O)n(-c2ccccc2)n1C
inactive: outcome [4] | outcome [5] | outcome [6] | outcome [7] | outcome [8] | outcome [9] | outcome [10] | outcome [11] | outcome [12] | outcome [13] | outcome [14] | outcome [15] | outcome [1]

NS(=O)(=O)c1ccc(C(=O)O)cc1
inactive: Potency [16] | activity change, negative = inhibition [1] -0.84% [at 11.4 µM] | Potency [17] | Potency [2]

O=C(O)CCCCC1CCSS1 (stereo not drawn)
inactive: outcome [4] | outcome [5] | outcome [6] | outcome [7] | outcome [8] | outcome [9] | outcome [10] | outcome [11] | outcome [12] | outcome [13] | outcome [14] | outcome [15] | outcome [1] | outcome [3]

CC(=O)Nc1ccccc1
inactive: outcome [4] | outcome [5] | outcome [6] | outcome [7] | outcome [8] | outcome [9] | outcome [10] | outcome [11] | outcome [12] | outcome [13] | outcome [14] | outcome [15] | outcome [1] | outcome [3]

CNCc1ccccc1
inactive: outcome [3]

Cc1c(NC(=O)c2cccnc2)c(=O)n(-c2ccccc2)n1C
inactive: outcome [3]

CC[N+](CC)(CC(=O)Nc1c(C)cccc1C)Cc1ccccc1
active: Potency [17] 7.9 nM

COc1ccc2cc(CCC(C)=O)ccc2c1
inactive: outcome [18] | outcome [3]

C/C=C/C(=O)N(CC)c1ccccc1C
inactive: outcome [1] | outcome [3]

O=c1[nH]cnc2nc[nH]c12
inactive: outcome [1] | outcome [3]

Cc1c(NC(C)C)c(=O)n(-c2ccccc2)n1C
inactive: outcome [1] | outcome [3]

CC[N+](C)(CC)CCOC(=O)C1c2ccccc2Oc2ccccc21
active: Potency [17] 3980 nM

CCN(CC)CCOC(=O)C(c1ccccc1)c1ccccc1
inactive: outcome [3]
active: Potency [17] 5010 nM

C[N+]1(C)CCCC(OC(=O)C(O)(c2ccccc2)c2ccccc2)C1 (stereo not drawn)
inactive: outcome [1] | outcome [3]

NCc1ccc(S(N)(=O)=O)cc1
inactive: outcome [3]

O=C(CCBr)N1CCN(C(=O)CCBr)CC1
inactive: outcome [3]

NC(N)=NS(=O)(=O)c1ccc(N)cc1
inactive: outcome [1] | outcome [3]

CCCCC1(COC(=O)CCC(=O)O)C(=O)N(c2ccccc2)N(c2ccccc2)C1=O
inactive: outcome [3]

Cc1ccsc1/C=C/C1=NCCCN1C
inactive: outcome [3]

CC(C)=CCC/C(C)=C/CO
inactive: outcome [3]

CC(=O)N[C@@H](CC(C)C)C(=O)O
inactive: activation [19] -5.35%

CCS(=O)(=O)CCn1c([N+](=O)[O-])cnc1C
inactive: outcome [3]

CCCCCC(C)N (stereo not drawn)
inactive: outcome [1] | outcome [3]

CC1CCc2cc(F)cc3c(=O)c(C(=O)O)cn1c23 (stereo not drawn)
inactive: outcome [1] | outcome [3]

O=C1c2ccccc2S(=O)(=O)N1CCCCN1CCN(c2ncccn2)CC1
active: Potency [2] 631 nM

Cc1onc(-c2ccccc2)c1-c1ccc(S(N)(=O)=O)cc1
inactive: outcome [3]

Cc1cc(O)cc(C)c1Cl
inactive: outcome [3]

OC(CCN1CCCC1)(c1ccccc1)C1CCCCC1 (stereo not drawn)
inactive: outcome [3]

C=CCSCC1Nc2cc(Cl)c(S(N)(=O)=O)cc2S(=O)(=O)N1 (stereo not drawn)
inactive: outcome [18] | outcome [3]

CC(=O)Oc1cccc(O)c1
inactive: outcome [3]

CC(=O)SC[C@@H](Cc1ccccc1)C(=O)NCC(=O)OCc1ccccc1
active: Potency [17] 316 nM | Potency [2] 126 nM

COc1ccc(NS(=O)(=O)c2ccc(N)cc2)nn1
inactive: outcome [3]

Cn1c([N+](=O)[O-])cnc1COC(N)=O
inactive: outcome [1] | outcome [3]

Nc1ccc(C(=O)Oc2ccccc2)c(O)c1
inactive: outcome [3]

CN1CCCN=C1COC(=O)C(O)(c1ccccc1)C1CCCCC1 (stereo not drawn)
inactive: outcome [3]

O=C(O)c1ccccc1OP(=O)(O)O
inactive: outcome [1] | outcome [3]

Cc1cc(NC(=O)C2=C(O)c3ccccc3S(=O)(=O)N2C)no1
inactive: outcome [1] | outcome [3]

NC(=O)c1ccc([N+](=O)[O-])cc1Cl
inactive: outcome [1] | outcome [3]

COc1ccccc1OCC(O)CO (stereo not drawn)
inactive: outcome [3]

NC(N)=NCCN1CCCCCCC1
inactive: outcome [3]

CC(N)CCCC(C)(C)O (stereo not drawn)
inactive: outcome [1] | outcome [3]

NS(=O)(=O)c1cc2c(cc1C(F)(F)F)NCNS2(=O)=O
inactive: outcome [3]

CCc1cccc(CC)c1NC(=O)CN(CC(=O)O)CC(=O)O
inactive: Potency [2]
